Compound activity deposited in PubChem BioAssay by National Center for Advancing Translational Sciences (NCATS).
Most compounds without a hit are left out; they make up all but 6% or so of the library.
ERK AVP inh: blocks ERK signaling stimulated by vasopressin; 72,000 compounds, 0.99% hits; AID 995; Potency, µM (top dose mostly 57.5 µM), inactives show at the highest dose activity, negative = inhibition, hits mostly inhibitors; HEK293-V1b, vasopressin-stimulated pERK AlphaScreen; also: % is scaled to controls: 0 for no effect and ±100 for the full control effect; nearly all actives have a fitted effect of over 55% in size
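Overnight-seeded V1b-HEK293 cells in 1% FBS got compound, then vasopressin (25 nM final, 5 min, 37C), then lysis buffer. AlphaScreen detection of phospho-ERK; activity normalized to basal and full-stimulation controls.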
TSHR agonist: activates the human thyroid stimulating hormone receptor. P16473. HEK293-CNG-TSHR cells (CNG channel as cAMP sensor), membrane potential dye, cAMP. Potency, µM (series often up to 57.1 µM), for inactives: at the highest dose activation, hits mostly activators. 73,000 compounds, 0.48% hits; active = well fitted activation curve with a large enough effect in the main read-out, with a control signal flat, not every such curve was filed as active; inconclusive = small, poorly fitted or top-dose-only effect, or a change in a side signal; inactive = no such curve, though single readings can be large or run the other way; % of control where 0% means no effect;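 also: the control signal comes from parental cells without the receptor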
Target sequence (P16473 whole entry, looked up): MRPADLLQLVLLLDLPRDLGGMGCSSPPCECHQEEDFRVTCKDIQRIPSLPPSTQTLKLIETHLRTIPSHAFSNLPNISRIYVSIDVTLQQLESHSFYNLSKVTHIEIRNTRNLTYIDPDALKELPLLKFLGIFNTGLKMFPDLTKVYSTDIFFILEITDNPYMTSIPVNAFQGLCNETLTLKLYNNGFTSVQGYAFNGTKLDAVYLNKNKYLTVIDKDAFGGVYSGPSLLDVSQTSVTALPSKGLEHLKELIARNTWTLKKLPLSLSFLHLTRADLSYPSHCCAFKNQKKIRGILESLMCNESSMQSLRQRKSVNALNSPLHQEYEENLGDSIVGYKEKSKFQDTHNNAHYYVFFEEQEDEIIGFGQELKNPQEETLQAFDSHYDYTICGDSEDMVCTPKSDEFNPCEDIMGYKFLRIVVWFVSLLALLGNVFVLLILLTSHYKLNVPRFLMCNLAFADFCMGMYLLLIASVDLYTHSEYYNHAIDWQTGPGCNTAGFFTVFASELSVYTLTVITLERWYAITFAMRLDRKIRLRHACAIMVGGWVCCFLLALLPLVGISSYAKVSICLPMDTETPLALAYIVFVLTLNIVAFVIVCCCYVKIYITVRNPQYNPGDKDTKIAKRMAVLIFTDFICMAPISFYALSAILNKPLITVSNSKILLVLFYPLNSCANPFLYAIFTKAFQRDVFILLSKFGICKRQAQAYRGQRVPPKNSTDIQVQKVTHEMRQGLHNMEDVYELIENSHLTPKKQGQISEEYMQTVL
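HEK 293 cells stably expressing TSHR and a modified CNG channel, with CNG-only parental cells as counterscreen, were preloaded 60 min at room temperature with membrane potential dye containing 100 uM RO 20-1724. Compound exposure was 30 min, and depolarization was read as fluorescence at 590 nm.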
CRE-bla Fsk: modulators of forskolin-stimulated CRE signaling in CHO cells. CHO CRE-bla reporter (cAMP response element driving beta-lactamase), forskolin EC10, beta-lactamase ratio. Potency, µM (titrated, usually from 38.2 µM), for the others: top-dose activity change, negative = inhibition, hits mostly activators. 71,000 compounds, 2.5% hits; active = well fitted activation curve with a large enough effect in the signal ratio, with a control signal flat, not every such curve was filed as active; inconclusive = small, poorly fitted or top-dose-only effect, or effect the other way, or a change in a side signal; the % refers to the signal ratio; also: % of control where 0% means no effect
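Beta-lactamase reporter under a cAMP responsive element in CHO cells; compounds tested in titration series against EC10 NKH 477, 3 h at 37 °C. Read-out: CCF4 FRET ratio 460nm/530nm (excitation 405nm) giving %Activity, fitted to AC50.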
HEK293 cAMP ctrl: parental HEK293 cAMP activation (counter-screen) | parental HEK293 CNG cAMP sensor, membrane potential fluorescence | Potency, µM (series often up to 57.1 µM), for the others: at the highest dose activation, actives largely listed as activators | 73,000 compounds, 2.5% hits; also: % of control where 0% means no effect; nearly all actives have a fitted effect of over 55% in size
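Parental HEK 293 cells stably expressing a modified CNG channel (no TSHR) report cAMP rise as membrane depolarization. Membrane potential dye with 100 uM RO 20-1724 was loaded for 60 min at room temperature, then compound added for 30 min; fluorescence read at 590 nm.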
* marks the source's active call; other numbers are inactive results; ? = inconclusive; / = no result given; [ ] = another dose, or the depositor's remark. Unless noted, calls follow the shape of the dose curve; as a rule, active = well fitted curve in the direction sought with a large enough effect; inconclusive = small, poorly fitted or top-dose-only effect, or another doubt; inactive = no such curve, though single readings can be large; an effect the other way counts as inactive or inconclusive. Potency is read from the fitted curve at half-maximal effect.

SMILES	ERK AVP inh	TSHR agonist	CRE-bla Fsk	HEK293 cAMP ctrl
N[C@@H](CSCc1ccccc1)C(=O)O	6%[11.5 µM]	8%[11.4 µM]	7%[7.6 µM]	6%[11.4 µM]
COC(=O)C1CCN(C(c2cccs2)c2sc3nc(C)nn3c2O)CC1 (centres undefined)	/	-1%	-7%	10%
COc1ccc(-c2nn(C)c3sc(C(=O)NCc4ccco4)cc23)cc1OC	20%	-1%	?	-1%
CCOc1cc(C2C(C#N)=C(N)Oc3n[nH]c(-c4ccccc4)c32)ccc1O (centres undefined)	16µM*	12%	?	2%
Cc1nc2sccn2c1-c1nc(-c2cc3ccccc3o2)cs1	-18%	?	?	?
CCn1c(=N)c(C(=O)NCc2cccnc2)cc2c(=O)n3cccc(C)c3nc21	-8%	-4%	?	1%
COc1ccc(CN(CCN(C)C)Cc2ccccc2)c(OC)c1	-7%	?	8%	13µM*
c1cc2c(cc1C(N1CCNCC1)N1CCNCC1)OCO2	-27%[11.5 µM]	2%[11.4 µM]	7%[7.6 µM]	-3%[11.4 µM]
COc1ccccc1CN1CC[C@@]2(CCCN(C(=O)c3cc(C(F)(F)F)cc(C(F)(F)F)c3)C2)C1	-5%	?	-18%	?
CSc1nnc2c3cc(C)ccc3n(Cc3ccccc3)c2n1	-5%	?	2µM*	16µM*
CC(=O)Nc1cccc(NC(=O)c2c(-c3c(Cl)cccc3Cl)noc2C)c1	0%	2µM*	?	-12%[11.4 µM]
COc1ccccc1CNc1ncnc2ccc(-c3ccccc3OC)cc12	20µM*	13µM*	?	20%
COc1ccccc1CNc1ncnc2ccc(-c3cccnc3)cc12	20µM*	16%	?	25%
CC(C)CN1CC2(CCN(C(=O)c3ccco3)CC2)C1	3%	?	12%	20µM*
Cc1ccccc1N1OC2C(=O)N(c3ccc(F)cc3)C(=O)C2C1c1ccccn1 (centres undefined)	22%	?	?	20µM*
Cc1cc(N2CCOCC2)nc(SCC(=O)c2ccccc2)n1	13%	0%	?	16%
Cc1ccc(-c2[nH]nc3c2C(c2cccnc2)C(C#N)=C(N)O3)cc1 (centres undefined)	13µM*	7%	?	2%
CN(C)CCNS(=O)(=O)N(C)C	1%[11.5 µM]	1%[11.4 µM]	22%[7.6 µM]	9%[11.4 µM]
COC(=O)c1cn(NC(=O)c2ccncc2)c(=O)c2ccccc12	19%	1%	-2%	7%
COCCn1c(=O)c(-c2ccccc2)nc2cnc(Nc3cccc(OC)c3)nc21	10%	0%	?	-2%
CN1CCc2nc(N)nc(-c3nc(N)nc4c3CN(C)CC4)c2C1	-10%[11.5 µM]	4%[11.4 µM]	5%[7.6 µM]	3%[11.4 µM]
c1ccc(CN2CCN(c3nc4ccccc4n4cnnc34)CC2)cc1	-16%	23%	13µM*	15%
Nc1nc(N)nc(CC(=O)O)n1	-14%[11.5 µM]	-4%[11.4 µM]	-6%[7.6 µM]	4%[11.4 µM]
COc1ccc(-c2nn3c(-c4cccc(C)c4)nnc3s2)cc1OC	?	?	2µM*	?
COc1ccccc1NC(=O)c1cc(Cl)ccc1NC(=O)c1ccco1	-15%	?	11%	25µM*
SMILES	ERK AVP inh	TSHR agonist	CRE-bla Fsk	HEK293 cAMP ctrl
CCCn1c(C)nc2c(N3CCOCC3)nc(C)nc21	-19%	2%	10µM*	10%
Cn1cccc1C(=O)N1CCC2(CC1)CCN(c1ccccc1)CC2	-24%	5%	-5%	-2%
C[C@@H](NC(=O)/C(C#N)=C/c1ccc(O)c(O)c1)c1ccccc1	?	/	?	11%
N#C[C@@H](N=Nc1ccccc1C(=O)O)C(N)=O	0%[11.5 µM]	-3%[11.4 µM]	-8%[7.6 µM]	4%[11.4 µM]
COc1cccc(-c2nn(C)c3sc(C(=O)NCc4ccc(C)o4)cc23)c1	25%	/	6.3µM*	20%
CCOC(=O)c1c(C)n(C)c2ccc(OCC(O)CN3C(=O)c4ccccc4S3(=O)=O)cc12 (centres undefined)	?	13%	2µM*	1%
CN1CCN(CCCNC(=O)c2cc3c(-c4ccc(Cl)cc4)nn(C)c3s2)CC1	-17%	12%	?	11%
CCOC(=O)COc1cccc2c(=O)n(CC(=O)NCc3ccc4c(c3)OCO4)ccc12	/	15%	13µM*	16%
COc1ccccc1NC(=O)c1cc2ccccc2o/c1=N\O	21%	-11%	1%	20%
COc1ccc(C)cc1NC(=O)CSc1nnc(COc2ccc(Cl)cc2)n1Cc1ccco1	-6%	?	?	?
C=CCn1c(SCC(=O)c2ccc(OC)cc2)nnc1-c1cc2cccc(OC)c2o1	?	?	17%	?
Cc1cccc(N=c2oc3cc(O)ccc3cc2C(N)=O)c1	-6%	-1%	13µM*	13%
O=C(CSc1nnc(-c2ccco2)n1Cc1ccccc1)c1ccccc1	19%	3%[11.4 µM]	6%	19%
N=C(N)C(N=Nc1ccccc1)C(=N)N (centres undefined)	-14%[11.5 µM]	-1%[11.4 µM]	-1%[7.6 µM]	-1%[11.4 µM]
Cc1noc(NC(=O)Nc2ccccc2F)c1C#N	6%[11.5 µM]	-1%[11.4 µM]	10%[7.6 µM]	14%[11.4 µM]
CCC(=O)Nc1nn(C)c2nc3c(C)cccc3cc12	26%	-8%	10µM*	8%
Cc1cc(C)n2nc(C(=O)Nc3ccccc3N3CCOCC3)nc2n1	8%	1%	?	-1%
CCOC(=O)c1ccc(NC(=O)c2cc3ccccc3o2)cc1	32µM*	?	0%	25µM*
CCN(CCCn1c(SCC#N)nc2ccccc2c1=O)c1ccccc1	-6%	?	2.5µM*	?
CCOc1ccc(C(=O)C(c2ccccc2)N2CCOCC2)cc1 (centres undefined)	5%	?	18%	?
Cc1ccc(Cn2c(N3CCCCCC3)nc3c2c(=O)[nH]c(=O)n3C)cc1	16µM*	?	?	?
O=C(SCc1cccc2ccccc12)c1ccc(Cl)cc1	15%[11.5 µM]	3%[11.4 µM]	-8%[7.6 µM]	7%[11.4 µM]
N#CCCn1c(=O)c(-c2ccc(Cl)cc2)nc2cnc(N3CCOCC3)nc21	-11%	4%	5µM*	-9%
COC(=O)[C@@]1(Cc2ccc(OC)cc2)[C@H]2c3cc(C(=O)N4CCCC4)n(CCc4c[nH]c5cc(F)ccc45)c3C[C@H]2CN1C(=O)c1ccccc1	-4%	2%	-18%	17%
Cc1nc(N2CCN(Cc3ccc4c(c3)OCO4)CC2)c2oc3ccccc3c2n1	?	?	10µM*	?
SMILES	ERK AVP inh	TSHR agonist	CRE-bla Fsk	HEK293 cAMP ctrl
C=C(C)Cn1c(SCC)nc2ccccc2c1=O	9%	?	?	?
Cc1cc(Nc2ccccc2)nc(-c2ccccc2O)n1	32µM*	-23%	-3%	-14%
COc1cc(-c2ccc(N=Nc3ccc4c(S(=O)(=O)O)cc(S(=O)(=O)O)c(N)c4c3O)c(OC)c2)ccc1N=Nc1ccc2c(S(=O)(=O)O)cc(S(=O)(=O)O)c(N)c2c1O	16µM*	-21%	?	-16%
CC(=O)c1c(C)n(-c2ccccc2)c2ccc(O)cc12	0%	8%	-3%	9%
CS(=O)(=O)Nc1cccc(-c2ccc3ncnc(N4CCNCC4)c3c2)c1	?	2%	?	-14%
CCc1c(C#N)c(SCc2c(C)noc2C)nc2c1C(=O)CC(C)(C)C2	15%	?	?	13µM*
CCOC(=O)c1c(-c2ccc(C)o2)csc1NC(=O)CSc1nnc(C)s1	10%	?	?	32µM*
CCc1nc(SCC(=O)N2CCN(C(=O)c3ccco3)CC2)c2c3c(sc2n1)CCCC3	20µM*	-3%	12%	21%
COc1ccc(-c2cc(C(=O)N3CCCc4ccccc43)no2)cc1	14%	?	?	20µM*
